In article PMC5540273 (PLoS ONE, 2017):

Experiments:
Conditions in all cases: concentration: 1 μM, replicates: in singlicate; n = 1
MYO3A = test system: MYO3A
MYO3B = test system: MYO3B
NDR1 = test system: T1, NDR1
T1 construct: gene STK38

NDR2 = test system: NDR2
NEK10 = test system: NEK10
NEK11 = test system: NEK11
NEK1 = test system: NEK1
NEK2 = test system: NEK2
NEK3 = test system: NEK3
NEK4 = test system: NEK4
NEK5 = test system: NEK5
NEK6 = test system: NEK6
NEK7 = test system: NEK7
NEK9 = test system: NEK9
NIK = test system: T2, NIK
T2 construct: gene MAP3K14

NIM1 = test system: T3, NIM1
T3 construct: gene MGC42105

NLK = test system: NLK
OSR1 = test system: T4, OSR1
T4 construct: gene OXSR1

PAK1 = test system: PAK1
PAK2 = test system: PAK2
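Also: KINOMEscan kinase panel screen.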

Row | SMILES | %Inh (MYO3A) [%] | %Inh (MYO3B) [%] | %Inh (NDR1) [%] | %Inh (NDR2) [%] | %Inh (NEK10) [%] | %Inh (NEK11) [%] | %Inh (NEK1) [%] | %Inh (NEK2) [%] | %Inh (NEK3) [%] | %Inh (NEK4) [%] | %Inh (NEK5) [%] | %Inh (NEK6) [%] | %Inh (NEK7) [%] | %Inh (NEK9) [%] | %Inh (NIK) [%] | %Inh (NIM1) [%] | %Inh (NLK) [%] | %Inh (OSR1) [%] | %Inh (PAK1) [%] | %Inh (PAK2) [%]
1 | CC[C@@H]1CO[C@H](C(=O)Nc2ccccc2)CN1c1cc(-c2ccc3c(N)n[nH]c3c2)nc(NC)n1 [GSK2376236] | 19 | 0 | 0 | 5 | 0 | 0 | 0 | 10 | 4 | 0 | 19 | 0 | 0 | 19 | 0 | 0 | 17 | 14 | 15 | 7
2 | COC(=O)C(Cc1ccccc1)NC(=O)NC1CCN(c2ccnc(Nc3ccc(F)cc3)n2)C1 (centres unmarked) [GSK1379714] | 0 | 20 | 13 | 14 | 14 | 44 | 0 | 0 | 1 | 0 | 12 | 0 | 0 | 17 | 50 | 33 | 6 | 5 | 9 | 5
3 | COc1nccc(-c2c(-c3ccc(F)cc3)ncn2CCCN2CCOCC2)n1 [SB-282852] | 5 | 0 | 16 | 0 | 0 | 2 | 0 | 0 | 29 | 0 | 0 | 0 | 0 | 0 | 18 | 34 | 0 | 0 | 0 | 0
4 | COc1ccc(-c2coc3ccc(-c4nnc(C)o4)cc23)cc1 | 0 | 12 | 8 | 9 | 47 | 0 | 0 | 0 | 21 | 17 | 0 | 0 | 0 | 0 | 0 | 0 | 0 | 1 | 23 | 0
5 | Fc1ccc(-c2nc3n(c2-c2ccncc2)CCS3)cc1 [GI98581] | 12 | 0 | 0 | 0 | 14 | 9 | 0 | 0 | 6 | 38 | 8 | 6 | 0 | 8 | 2 | 10 | 64 | 5 | 0 | 6
6 | COc1ccc(CSc2nnc(-c3ccc4ncsc4c3)o2)cc1C(F)(F)F | 15 | 6 | 0 | 10 | 8 | 0 | 10 | 0 | 29 | 0 | 0 | 0 | 0 | 0 | 0 | 0 | 0 | 0 | 16 | 16
7 | O=c1cc(N2CCOCC2)nc2n(Cc3cccc(Cl)c3Cl)c3ccccc3n12 [GSK2299009] | 0 | 6 | 33 | 0 | 9 | 0 | 0 | 14 | 3 | 8 | 30 | 4 | 20 | 24 | 0 | 2 | 25 | 11 | 0 | 5
8 | COc1cccc(NC(=O)Nc2ccc(C)c(-c3ccc(C(=O)Nc4ccncc4)cc3)c2)c1 [GSK1398474] | 0 | 0 | 51 | 0 | 47 | 0 | 25 | 0 | 7 | 15 | 2 | 3 | 0 | 12 | 0 | 0 | 30 | 6 | 29 | 16
9 | CS(=O)(=O)CCNCc1nc(-c2ccc3ncnc(Nc4ccc5c(cnn5Cc5ccccc5)c4)c3c2)cs1.Cl.Cl [GW569716] | 34 | 0 | 8 | 0 | 16 | 29 | 0 | 0 | 2 | 3 | 0 | 0 | 0 | 0 | 26 | 41 | 16 | 0 | 0 | 1
10 | CC(C)c1ccc(O)cc1Nc1ccnc2ccc(C(F)(F)F)cc12 [GW482059] | 0 | 0 | 0 | 0 | 0 | 22 | 0 | 2 | 0 | 0 | 0 | 0 | 0 | 0 | 0 | 0 | 0 | 1 | 0 | 6
11 | CCn1c(-c2ccccc2)nc2cnccc21 [SB-733416] | 28 | 0 | 0 | 0 | 17 | 5 | 0 | 0 | 9 | 35 | 0 | 13 | 0 | 0 | 0 | 16 | 11 | 1 | 23 | 11
12 | COc1cccc(CNC(=O)NC2CCN(c3ccnc(Nc4ccc(F)cc4)n3)C2)c1 (centres unmarked) [GSK1379723] | 0 | 0 | 0 | 0 | 0 | 0 | 0 | 18 | 5 | 22 | 21 | 0 | 2 | 0 | 24 | 14 | 3 | 10 | 1 | 0
13 | CNc1nc(-c2ccc3c(N)n[nH]c3c2)cc(N2C[C@@H](C(=O)Nc3ccccc3)CC[C@H]2C)n1 [GSK2298859] | 27 | 0 | 22 | 0 | 13 | 0 | 0 | 0 | 0 | 0 | 7 | 0 | 0 | 4 | 0 | 0 | 0 | 10 | 0 | 0
14 | Cc1c(Cn2c3ccccc3n3c(=O)cc(N4CCOCC4)nc23)cccc1C(F)(F)F [GSK2306394] | 0 | 0 | 0 | 58 | 0 | 0 | 0 | 23 | 0 | 0 | 0 | 0 | 17 | 9 | 61 | 7 | 0 | 3 | 12 | 7
15 | COc1ccc(CSc2nnc(-c3ccc4c(c3)CCO4)o2)cc1 | 0 | 0 | 0 | 0 | 0 | 0 | 10 | 0 | 26 | 0 | 0 | 0 | 0 | 0 | 0 | 0 | 0 | 0 | 18 | 9
16 | Cc1ccccc1-c1cc(-c2c[nH]nc2-c2ccccn2)ccn1 [GW680061] | 0 | 0 | 0 | 0 | 4 | 11 | 0 | 0 | 0 | 11 | 9 | 0 | 0 | 0 | 28 | 18 | 15 | 9 | 0 | 5

Row | SMILES | %Inh (MYO3A) [%] | %Inh (MYO3B) [%] | %Inh (NDR1) [%] | %Inh (NDR2) [%] | %Inh (NEK10) [%] | %Inh (NEK11) [%] | %Inh (NEK1) [%] | %Inh (NEK2) [%] | %Inh (NEK3) [%] | %Inh (NEK4) [%] | %Inh (NEK5) [%] | %Inh (NEK6) [%] | %Inh (NEK7) [%] | %Inh (NEK9) [%] | %Inh (NIK) [%] | %Inh (NIM1) [%] | %Inh (NLK) [%] | %Inh (OSR1) [%] | %Inh (PAK1) [%] | %Inh (PAK2) [%]
17 | Nc1cccc(-c2ccc3c(N)n[nH]c3c2)n1 [GSK2192730] | 15 | 0 | 23 | 0 | 0 | 0 | 18 | 7 | 9 | 0 | 9 | 0 | 0 | 17 | 1 | 0 | 0 | 3 | 16 | 5
18 | COc1ccc(Nc2nccc(NCCNC(=O)Nc3cc(C)ccc3C)n2)cc1 [GSK1379899] | 0 | 0 | 0 | 0 | 2 | 11 | 0 | 0 | 0 | 4 | 0 | 0 | 8 | 5 | 11 | 0 | 0 | 2 | 0 | 0
19 | COc1cc2ncnc(Nc3cccc(Br)c3)c2cc1OC.Cl [GI230329] | 20 | 0 | 26 | 12 | 21 | 41 | 0 | 0 | 6 | 0 | 11 | 0 | 0 | 4 | 29 | 26 | 33 | 16 | 29 | 20
20 | c1ccc(-c2ccnc3[nH]ccc23)cc1 [SB-693578] | 36 | 0 | 1 | 12 | 30 | 0 | 0 | 74 | 19 | 0 | 8 | 0 | 0 | 0 | 43 | 26 | 23 | 30 | 0 | 0
21 | Cc1cnc(N)c(/C=C/c2cncc(C(=O)NCCc3ccc(Cl)cc3Cl)c2)c1.Cl [GSK190937] | 6 | 0 | 21 | 21 | 13 | 0 | 5 | 10 | 0 | 0 | 9 | 0 | 0 | 0 | 10 | 18 | 7 | 0 | 4 | 10
22 | CNCc1ccc2nc(NC(=O)c3ccc(C(C)(C)C)cc3)cn2c1 | 2 | 0 | 34 | 3 | 20 | 34 | 28 | 2 | 18 | 7 | 0 | 2 | 10 | 3 | 28 | 3 | 1 | 22 | 7 | 26
23 | CSc1ccc(-c2nc3n(c2-c2ccncc2)CCC3)cc1 [SKF-105561] | 1 | 8 | 21 | 4 | 0 | 36 | 0 | 3 | 23 | 6 | 0 | 1 | 3 | 0 | 0 | 18 | 23 | 19 | 0 | 39
24 | COc1cccc(C2=C(Nc3cc(Cl)c(O)c(Cl)c3)C(=O)NC2=O)c1 [SB-390767] | 0 | 0 | 0 | 0 | 30 | 1 | 0 | 100 | 13 | 28 | 7 | 0 | 0 | 0 | 4 | 1 | 0 | 15 | 2 | 15
25 | COc1ccc(Nc2nccc(-c3ccc(NC(=O)c4cc5cc(F)ccc5[nH]4)cc3)n2)cc1 [GSK1229496] | 0 | 0 | 7 | 2 | 0 | 17 | 0 | 0 | 0 | 0 | 14 | 0 | 0 | 0 | 30 | 0 | 23 | 8 | 0 | 0
26 | NS(=O)(=O)c1cccc(N/C=C2\C(=O)Nc3ccc(S(=O)(=O)Cc4c(Cl)cccc4Cl)cc32)c1 [GSK398099] | 14 | 0 | 0 | 0 | 0 | 0 | 10 | 21 | 10 | 0 | 26 | 0 | 0 | 13 | 2 | 0 | 20 | 9 | 0 | 0
27 | Cc1ccc(NC(=O)c2ccc(Cl)cc2)cc1-c1ccc(C(=O)Nc2ccncc2)cc1 [GSK1398467] | 16 | 0 | 0 | 0 | 0 | 0 | 0 | 5 | 15 | 0 | 0 | 0 | 0 | 0 | 3 | 5 | 38 | 0 | 0 | 0
28 | CC(=O)c1c(C)c2cnc(Nc3ccc(N4CCNCC4)cn3)nc2n(C2CCCC2)c1=O | 11 | 0 | 0 | 0 | 13 | 0 | 0 | 0 | 36 | 0 | 1 | 0 | 0 | 0 | 3 | 0 | 29 | 0 | 0 | 0
29 | CNC(=O)c1ccc(C)c(-n2c(C)cc(OCc3ccc(F)cc3F)c(Br)c2=O)c1 | 0 | 0 | 0 | 0 | 0 | 0 | 0 | 0 | 12 | 0 | 0 | 0 | 2 | 0 | 0 | 0 | 0 | 0 | 2 | 0
30 | CC(=O)c1c(C)c2cnc(Nc3ccn(C)n3)nc2n(C2CCCC2)c1=O | 0 | 0 | 0 | 4 | 15 | 0 | 0 | 0 | 22 | 0 | 18 | 0 | 0 | 0 | 0 | 2 | 25 | 0 | 0 | 0
31 | COc1ccc(Nc2nccc(N3CCC(NC(=O)c4cc5ccccc5s4)C3)n2)cc1 (centres unmarked) [GSK1379738] | 11 | 0 | 0 | 0 | 16 | 0 | 2 | 1 | 15 | 0 | 19 | 0 | 0 | 0 | 1 | 9 | 20 | 0 | 2 | 0
